# Source: PubChem BioAssay
# CHT block: inhibitors of human choline transporter CHT. B-score at 10 µM. High affinity choline transporter 1 (Homo sapiens), Q9GZV3. 0.86% of 310,000 active. CHT-expressing cells, membrane potential dye, choline response; stronger effect = lower value;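 active = B-score over 3 SD under the library average, and starting fluorescence ratio not unusually high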;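 note: choline stimulus applied at its EC90 after an EC20 pre-addition; B-score computed on integrated fluorescence ratio after choline addition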
# PHOSPHO1 inh: PubChem AID 1565; Phosphoethanolamine/phosphocholine phosphatase (Homo sapiens), Q8TCT1; recombinant PHOSPHO1, absorbance phosphatase assay; inhibition, % at 13.3 µM; 1.1% of 290,000 active; in the data active = inhibition above about 60%
# Target sequence (Q8TCT1 whole entry, looked up): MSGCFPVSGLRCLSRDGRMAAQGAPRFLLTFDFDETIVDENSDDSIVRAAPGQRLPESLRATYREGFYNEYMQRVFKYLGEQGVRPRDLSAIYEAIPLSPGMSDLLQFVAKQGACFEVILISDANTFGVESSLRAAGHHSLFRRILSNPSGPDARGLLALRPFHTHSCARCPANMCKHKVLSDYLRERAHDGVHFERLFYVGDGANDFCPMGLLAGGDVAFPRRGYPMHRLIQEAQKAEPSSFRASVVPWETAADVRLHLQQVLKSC
# CHT PAM: CHT positive allosteric modulators, primary screen, cell-based, membrane potential dye, choline EC20; B-score at 10 µM; High affinity choline transporter 1 (Homo sapiens), Q9GZV3; 0.49% of 310,000 active; AID 488977, 2010; CHT-expressing cells; stronger effect = higher value; LV-AA mutant CHT in HEK293 cells;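 active = initial fluorescence not abnormally high and integrated response B-score, plate-corrected, over 3 SD above library mean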
# HDAC3 inh: HDAC3 deacetylase inhibitors, primary screen, biochemical, fluorescence, cell-free homogeneous; 0.15% of 320,000 active; recombinant HDAC3, fluorogenic peptide/trypsin coupled; inhibition, % at 8.3 µM; in the data active = inhibition above about 26%, passing the limit was not always enough; inconclusive = no clear call, values can overlap the other calls
# ANO1 block: TMEM16A chloride channel inhibitors, primary screen, cell-based, HTS | HEK293 TMEM16A/YFP iodide influx fluorescence, ionomycin | AID 588511, 2011 | normalized B-score (activity score, 25-100; higher = stronger inhibition) at 10 µM | 1.2% of 310,000 active | Anoctamin-1 (Mus musculus), Q8BHY3;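 active = ratio plate-corrected score three or more library SD toward inhibition, starting fluorescence score within five deviations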;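 note: score derived from kinetic fluorescence span divided by baseline fluorescence per well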
# TMEM16A act: TMEM16A chloride channel activators or potentiators, primary screen, cell-based, HTS | 0.3% of 340,000 active | B-score at 10 µM | HEK293 TMEM16A/YFP-H148Q/I152L, iodide quench fluorescence; stronger effect = lower value;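 active = fluorescence-ratio B-score plate-corrected deviation score at least 3 library SD below zero, with starting fluorescence score within 5 deviations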;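 note: channel opened by trigger with iodide after compound preincubation; score built on the fluorescence ratio of max minus min over baseline; more negative score means more quench and so TMEM16A activation or potentiation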
# An asterisk follows results filed as active; i = inactive; ? = inconclusive; nt = no result given. Hits are enriched below; roughly 3.2% of the tested compounds scored in any of these assays.
SMILES,CHT block,PHOSPHO1 inh,CHT PAM,HDAC3 inh,ANO1 block,TMEM16A act
Cn1c(=O)c2c(ncn2CCNC2=NCCCCC2)n(C)c1=O,i,37.8,i,0.6,i,i
NC(=O)c1ccccc1NC(=O)CN1CCCCCC1,i,28.7,i,nt,i,i
O=C(CSC1=NS(=O)(=O)c2ccccc21)Nc1ccccc1,i,88.1*,i,13.4,i,i
Cc1cc(N)n(-c2ccc3ccccc3c2)n1,i,15.3,i,-6.6,i,i
O=C(CSc1nnc(-c2ccccn2)n1Cc1ccco1)c1ccc(Cl)cc1,i,79.6*,i,4.0,i,i
Cc1ccc(/C=N/n2c(-c3ccncc3)n[nH]c2=S)cc1,nt,90.8*,nt,nt,nt,i
Cc1ccc(NC(=S)NCCSc2ccc(Cl)cc2)cc1,i,1.8,i,-5.1,i,i
Cc1ccccc1OCc1nc2ccc(S(=O)(=O)N3CCOCC3)cc2[nH]1,i,97.9*,i,1.2,i,i
CCN1CCN(CCNC(=O)c2cn(C(C)c3ccccc3F)nn2)CC1 (stereo not drawn),i,28.5,i,-0.9,i,i
CCOC(=O)c1c(=O)n(O)c2ccc(C)cc2[n+]1[O-],i,67.7*,i,3.2,i,i
Cc1cc(C(=O)CSc2nnc(-c3cccs3)n2Cc2ccccc2)c(C)n1C,i,89.7*,i,2.0,i,i
O=C(CSc1ncn[nH]1)N1c2ccccc2Sc2ccccc21,i,18.8,i,0.6,i,i
O=[N+]([O-])c1ccc(-c2nn(-c3ccccc3)cc2/C=N/n2c(-c3ccncc3)n[nH]c2=S)cc1,i,-144.9,i,0.8,25*,i
COc1ccc(-n2ccc(-c3nn(-c4cccc(C(F)(F)F)c4)ccc3=O)n2)cc1,i,-11.3,i,9.7,i,-43.1*
Oc1ccc(-c2n[nH]c(=S)n2Cc2ccco2)cc1,i,99.8*,i,5.1,i,i
COc1cccc(CNC(=O)CC2Sc3ccccc3NC2=O)c1 (stereo not drawn),i,-9.9,i,1.8,i,i
COc1ccc(/C=N/Nc2cc(C)nc3ccc(OC)cc23)c(OC)c1,i,19.1,i,2.0,100*,i
COc1ccc(C)cc1NC(=O)CN1C(=O)C(=O)N(C2CCCC2)C1=O,nt,nt,nt,nt,nt,i
COC(=O)c1ccc2c(c1)S(=O)(=O)NC(=NCc1ccco1)S2,i,75.3*,i,4.1,i,i
CCOC(=O)N1CCC(NC(=O)C2CCN(Cc3nc(-c4ccc(CC)cc4)oc3C)CC2)CC1,nt,nt,nt,nt,nt,i
Cc1ccc(NC(=O)c2c([N+](=O)[O-])c(C(C)(C)C)nn2C)c(C)c1,i,-4.5,i,2.7,i,i
O=C1C(=O)N(CCCN2CCOCC2)C(c2ccc(F)cc2)/C1=C(\O)c1ccc2c(c1)OCCO2 (stereo not drawn),i,22.3,i,7.7,i,i
O=C1/C(=C/c2ccco2)SC(=S)N1c1cccnc1,nt,60.8*,nt,nt,nt,i
O=C(CCNS(=O)(=O)c1ccccc1)N1CCCC1,i,22.6,i,0.6,i,i
O=C(N/N=C/c1cc([N+](=O)[O-])cc(Br)c1O)C12CC3CCC(CC(C3)C1)C2,i,5.5,i,-1.0,100*,i
SMILES,CHT block,PHOSPHO1 inh,CHT PAM,HDAC3 inh,ANO1 block,TMEM16A act
Cc1ccc(C)n1-c1sc2c(c1C#N)CCCC2,i,1.5,i,-1.2,i,i
COc1ccc(CN2C(=O)c3cccnc3C2=O)cc1S(=O)(=O)N1CCOc2ccc(Cl)cc21,i,8.9,i,-1.0,i,i
COc1ccc(C(=O)Oc2ccc(=O)n(-c3ccccc3)n2)cc1,i,-120.3,i,76.3*,i,i
CC(C)(C)c1ccc(C(=O)CC(=O)c2cc(Cl)ccc2O)cc1,i,1.0,i,-1.8,25*,i
Cc1ccc(C(=O)CSc2cc(C)[nH]c(=O)n2)cc1,i,40.8,i,34.3*,i,i
N#CC1=C2SCC(O)(c3ccccc3)N2C(=O)CC1c1ccccc1F (stereo not drawn),i,2.7,i,4.8,i,i
